Drawing on PubChem BioAssay, this text covers composite z-score and z-score for 6 compounds.

Test [1] concerns Plasmodium falciparum Sir2 (PF13_0152, Sir2A). Briefly: Plasmodium falciparum Sir2A binding compounds – biochemical, small-molecule microarray, 635 nm fluorescence, primary screen (AID 1098).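 Note: score merges spot fluorescence intensity with its signal-to-noise ratio.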 The conditions noted are these: fluorescence 635 nm, higher = more signal.
Test [2] in a line: probe aDKK1 binding to arrayed compounds – biochemical, biotinylated probe, 635/667 nm fluorescence, primary screen (AID 1099).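 Note: score merges 667nm spot fluorescence with signal to noise across triplicate slides.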 The conditions noted are these: small-molecule microarray, higher = more signal.
Test [3] can be described thus: probe aCHRDL2 binding to arrayed compounds – biochemical, biotinylated probe, 635/667 nm fluorescence, primary screen (AID 1100). The conditions noted are these: small-molecule microarray, higher = more signal.
Test [4] in a line: change in splice reporter luminescence, either direction, cell-based, HEK293, spliceosome inhibition project, primary screen (AID 1101).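 Note: HEK293 cells carrying a splicing-competent luciferase reporter gene; test concentration not given here.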 The conditions noted are these: HEK293 splicing luciferase reporter, 24 h, higher = more signal, called active from +8 up or from −8 down. In general terms: Reporter assays use an easily measured gene product as a stand-in for the process of interest.

Test [5] addresses Fibroblast growth factor 10 (Homo sapiens) (UniProt O15520). Description: compounds binding fibroblast growth factor 10 – biochemical, small-molecule microarray, 635 nm fluorescence, primary screen (AID 1102). The conditions noted are these: FGF10 binding, fluorescence 635 nm, higher = more signal.
The subject of test [6] is glycogen synthase kinase-3 (GSK3A per assay name; protocol says GSK3B). Briefly: compounds binding glycogen synthase kinase-3 – biochemical, small-molecule microarray, 635 nm fluorescence, GSK3A, primary screen (AID 1103). Note: the record names both GSK3A and GSK3B. The following applies: fluorescence 635 nm, higher = more signal.
Test [7] concerns the target Epidermal growth factor receptor (Homo sapiens) (UniProt P00533). Description: compounds binding epidermal growth factor receptor – biochemical, small-molecule microarray, 635 nm fluorescence, primary screen (AID 1104).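 Note: score merges 667 nm emission intensity with spot signal to noise over triplicate slides.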 The conditions noted are these: EGFR binding, higher = more signal.
Test [8] addresses Follistatin-related protein 3 (Homo sapiens) (UniProt O95633). Description: compounds binding follistatin-related protein 3 – biochemical, small-molecule microarray, 635 nm fluorescence, primary screen (AID 1105).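 Note: score merges emission near 667 nm and signal to noise per printed spot across three slides.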 The following applies: FSTL3 binding, higher = more signal.
Test [9] deals with Dickkopf-related protein 1 (Homo sapiens) (UniProt O94907). Description: small molecules binding DKK1 protein – biochemical, small-molecule microarray, 635 nm fluorescence scan, primary screen (AID 1106).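 Note: score merges emission near 667 nm with signal to noise over three replicate slides.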 The following applies: higher = more signal.
Dickkopf-related protein 1 (Homo sapiens), sequence (O94907 whole entry, looked up): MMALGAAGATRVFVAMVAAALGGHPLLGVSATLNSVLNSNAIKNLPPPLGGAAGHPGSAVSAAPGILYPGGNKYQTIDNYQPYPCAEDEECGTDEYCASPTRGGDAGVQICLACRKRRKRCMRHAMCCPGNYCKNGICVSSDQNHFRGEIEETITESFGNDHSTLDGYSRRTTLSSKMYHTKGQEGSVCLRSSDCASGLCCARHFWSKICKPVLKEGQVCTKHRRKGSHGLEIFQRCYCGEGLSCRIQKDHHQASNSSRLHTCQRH
In test [10] the test system is Inhibin beta A chain (activin A). Description: small molecules binding activin A – biochemical, small-molecule microarray, 635 nm fluorescence scan, primary screen (AID 1107).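 Note: mouse activin A protein probed at 4.33 µg/mL on printed slides; score merges bound-protein fluorescence near 667 nm with spot signal-to-noise.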 The following applies: INHBA, higher = more signal.
The test system of test [11] is Human papillomavirus type 1a protein E7 (residues 44-93). Description: small molecules binding HPV E7 44-93 – biochemical, small-molecule microarray, residues 44-93, 635 nm fluorescence, primary screen (AID 1108).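 Note: E7 fragment applied at 1 µg/mL in TBST for 1 h at 4 C; score combines spot fluorescence with its signal to noise ratio.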 The following applies: fluorescence 635 nm, higher = more signal.
Test [12] is described as follows: hepatitis C replication reporter changes, two-sided – Huh7 cells, luciferase reporter, HCV replication inhibitor project, primary screen (AID 1109).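 Note: huh7 hepatoma cells harbouring a luciferase neomycin HCV replicon reporter; luciferase luminescence as measure of HCV replicon replication; test concentration not given here.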 The following applies: Huh7 HCV replicon luciferase reporter, 48 h; higher = more signal.
Test [13] has as its target Left-right determination factor 2 (Homo sapiens) (UniProt O00292). Briefly: small molecules binding LEFTY2 protein – biochemical, small-molecule microarray, 635 nm fluorescence scan, primary screen (AID 1110). The following applies: higher = more signal.
The target in test [14] is Calmodulin-1 (Homo sapiens) (UniProt P0DP23). Description: small molecules binding calmodulin-1 with EGTA – biochemical, small-molecule microarray, Cy5-labelled CALM1, profiling panel (AID 1111).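 Note: labelled calmodulin applied in Tris saline Tween buffer holding calcium plus EGTA and DTT.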 The following applies: Cy5-CALM1 binding fluorescence, higher = more signal.
Test [15] has the same target. Description: small molecules binding Ca-loaded calmodulin-1 – biochemical, small-molecule microarray, Cy5-labelled CALM1, plus calcium, artefact control for SMM control-protein annotation, profiling panel (AID 1112).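 Note: score merges spot fluorescence with signal to noise from triplicate slides.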 The conditions noted are these: Cy5-CALM1 binding fluorescence, higher = more signal.
Test [16] is described as follows: probe aWnt5a binding to arrayed compounds – biochemical, biotinylated probe, 635/667 nm fluorescence, primary screen (AID 1113).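 Note: score merges 667 nm fluorescence intensity with signal-to-noise per printed feature.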 The following applies: small-molecule microarray, higher = more signal.
Test [17] can be described thus: probe aShh binding to arrayed compounds – biochemical, biotinylated probe, 635/667 nm fluorescence, primary screen (AID 1114).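 Note: probe is biotin-labelled aShh protein from a stem cell growth factor screen; measures binding of labelled protein to compounds printed on the slide; score merges feature fluorescence at 667 nm with signal-to-noise.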 The conditions noted are these: small-molecule microarray, higher = more signal.
The nature of test [18]: probe aNog binding to arrayed compounds – biochemical, biotinylated probe, 635/667 nm fluorescence, primary screen (AID 1115).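 Note: probe is biotinylated aNog protein used at 0.15 µg/mL for 1 h at 4 C; z-score combines 667 nm fluorescence of each spot with its signal to noise.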 The following applies: small-molecule microarray, higher = more signal.
Test [19] has as its target Torsin-1A-interacting protein 1 (Homo sapiens) (UniProt Q5JTV8). Description: compound microarray binding of lysate hLAP1 – cell lysate, small-molecule microarray, COS7 lysate, 635/667 nm fluorescence, primary screen (AID 1116). The conditions noted are these: 635 nm fluorescence, higher = more signal.
The target in test [20] is Alpha-bungarotoxin (Bungarus multicinctus) (UniProt P60615). Briefly: compounds binding labelled alpha-BTX control protein – biochemical, small-molecule microarray, Alexa647 label, 635/667 nm fluorescence, artefact control for SMM control protein annotation, profiling panel (AID 1117). The following applies: alpha-BTX-A647 binding fluorescence, higher = more signal.
Alpha-bungarotoxin (Bungarus multicinctus), sequence (P60615 whole entry, looked up): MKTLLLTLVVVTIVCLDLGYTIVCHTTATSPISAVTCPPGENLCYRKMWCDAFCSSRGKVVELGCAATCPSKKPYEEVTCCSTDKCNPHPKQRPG

Molecules are shown by their SMILES. Activity calls are given as the source filed them.

Fibroblast growth factor 10 (Homo sapiens), sequence (O15520 whole entry, looked up): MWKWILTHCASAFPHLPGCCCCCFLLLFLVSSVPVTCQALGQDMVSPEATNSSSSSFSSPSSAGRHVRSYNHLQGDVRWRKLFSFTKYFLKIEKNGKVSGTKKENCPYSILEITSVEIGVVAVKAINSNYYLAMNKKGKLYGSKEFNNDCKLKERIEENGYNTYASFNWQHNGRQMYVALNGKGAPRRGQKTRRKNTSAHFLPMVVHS
Torsin-1A-interacting protein 1 (Homo sapiens), sequence (Q5JTV8 whole entry, looked up): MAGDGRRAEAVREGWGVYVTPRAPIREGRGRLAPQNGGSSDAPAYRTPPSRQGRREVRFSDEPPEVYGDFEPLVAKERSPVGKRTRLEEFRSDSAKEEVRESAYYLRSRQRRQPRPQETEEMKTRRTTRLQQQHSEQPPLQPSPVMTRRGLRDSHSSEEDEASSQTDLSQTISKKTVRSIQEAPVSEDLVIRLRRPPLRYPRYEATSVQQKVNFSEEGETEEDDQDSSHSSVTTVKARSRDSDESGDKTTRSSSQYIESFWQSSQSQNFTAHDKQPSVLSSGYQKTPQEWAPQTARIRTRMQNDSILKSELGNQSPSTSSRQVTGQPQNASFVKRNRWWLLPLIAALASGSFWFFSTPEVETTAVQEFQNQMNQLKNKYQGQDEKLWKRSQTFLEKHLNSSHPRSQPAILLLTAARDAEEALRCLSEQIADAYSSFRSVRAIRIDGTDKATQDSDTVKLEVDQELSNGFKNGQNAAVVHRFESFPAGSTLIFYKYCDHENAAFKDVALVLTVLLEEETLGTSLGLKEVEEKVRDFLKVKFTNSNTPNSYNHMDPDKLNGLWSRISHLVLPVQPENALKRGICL
Epidermal growth factor receptor (Homo sapiens), sequence (P00533 whole entry, looked up): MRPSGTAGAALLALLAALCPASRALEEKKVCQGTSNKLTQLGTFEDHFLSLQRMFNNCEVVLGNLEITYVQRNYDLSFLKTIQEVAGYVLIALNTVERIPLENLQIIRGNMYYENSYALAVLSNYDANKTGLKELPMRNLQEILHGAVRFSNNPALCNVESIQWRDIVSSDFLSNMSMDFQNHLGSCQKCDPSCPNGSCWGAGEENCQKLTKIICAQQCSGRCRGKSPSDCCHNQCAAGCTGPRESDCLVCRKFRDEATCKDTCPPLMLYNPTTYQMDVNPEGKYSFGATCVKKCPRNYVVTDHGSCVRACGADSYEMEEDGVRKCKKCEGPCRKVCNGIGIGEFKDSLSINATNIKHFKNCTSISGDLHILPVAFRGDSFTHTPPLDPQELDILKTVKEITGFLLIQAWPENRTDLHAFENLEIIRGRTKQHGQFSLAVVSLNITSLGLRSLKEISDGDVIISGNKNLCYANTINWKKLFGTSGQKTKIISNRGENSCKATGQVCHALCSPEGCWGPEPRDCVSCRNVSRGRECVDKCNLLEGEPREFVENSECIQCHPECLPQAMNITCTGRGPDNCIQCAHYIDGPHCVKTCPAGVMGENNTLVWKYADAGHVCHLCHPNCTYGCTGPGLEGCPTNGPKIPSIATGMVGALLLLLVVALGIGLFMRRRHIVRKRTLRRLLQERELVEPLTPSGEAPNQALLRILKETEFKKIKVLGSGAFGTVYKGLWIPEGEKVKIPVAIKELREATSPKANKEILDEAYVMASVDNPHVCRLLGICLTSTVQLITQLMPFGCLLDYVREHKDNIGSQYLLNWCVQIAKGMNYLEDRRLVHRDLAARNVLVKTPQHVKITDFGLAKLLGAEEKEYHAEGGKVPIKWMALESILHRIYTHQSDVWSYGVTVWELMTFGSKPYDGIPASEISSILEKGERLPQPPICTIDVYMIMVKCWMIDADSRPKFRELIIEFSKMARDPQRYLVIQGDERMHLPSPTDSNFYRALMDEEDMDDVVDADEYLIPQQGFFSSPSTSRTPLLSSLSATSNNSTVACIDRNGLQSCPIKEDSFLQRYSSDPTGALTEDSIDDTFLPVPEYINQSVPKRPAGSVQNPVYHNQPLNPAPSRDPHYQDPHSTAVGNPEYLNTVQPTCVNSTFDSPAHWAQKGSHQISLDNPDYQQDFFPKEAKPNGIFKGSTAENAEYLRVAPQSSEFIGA
Left-right determination factor 2 (Homo sapiens), sequence (O00292 whole entry, looked up): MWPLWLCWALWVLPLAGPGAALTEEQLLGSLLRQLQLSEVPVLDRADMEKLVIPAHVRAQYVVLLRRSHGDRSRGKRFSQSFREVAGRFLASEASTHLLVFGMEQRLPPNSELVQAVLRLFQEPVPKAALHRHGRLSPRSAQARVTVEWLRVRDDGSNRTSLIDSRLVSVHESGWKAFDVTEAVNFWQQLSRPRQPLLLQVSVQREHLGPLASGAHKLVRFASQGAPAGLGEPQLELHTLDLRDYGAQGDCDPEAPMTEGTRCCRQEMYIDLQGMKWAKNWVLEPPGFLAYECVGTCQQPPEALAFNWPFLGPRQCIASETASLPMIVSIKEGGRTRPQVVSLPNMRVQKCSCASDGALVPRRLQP
Follistatin-related protein 3 (Homo sapiens), sequence (O95633 whole entry, looked up): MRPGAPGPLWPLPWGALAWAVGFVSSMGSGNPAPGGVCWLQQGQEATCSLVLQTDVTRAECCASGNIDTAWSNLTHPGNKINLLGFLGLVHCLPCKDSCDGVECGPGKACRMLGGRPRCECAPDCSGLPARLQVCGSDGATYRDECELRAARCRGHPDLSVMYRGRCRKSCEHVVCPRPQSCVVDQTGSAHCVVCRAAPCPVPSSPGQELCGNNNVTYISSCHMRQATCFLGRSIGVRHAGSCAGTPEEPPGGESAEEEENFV

As for `CN1C(=O)[C@@]2(CCS(=O)(=O)c3ccccc3)N=C(c3ccc(OCCCO)cc3)O[C@H]2c2ccccc21`, the composite z-score in test [1] turned out to be 1.12; in test [2] it was 0.0859; in [3] it was 0.861; in test [5] it was 0.939; in test [6], 1.32; in test [7] it was 0.364. For the same compound, the composite z-score in test [8] is 1.05; in test [9], 0.172; in test [10], 0.615; in test [11] it was 1.48; in [13], -0.0486; in test [14], 2.46. Also, the composite z-score in test [15] is -0.865; in test [16], -0.176; in test [17] it was -0.367; in test [18], -0.321; in test [19], 1.72; in test [20] it was 1.32. The z-score in [4] is -1.06 (inactive); in [12], -1.55.
For the compound `CCCC[C@@H]1C[C@H]1[C@@H](NC(=O)c1cccnc1)c1ccc(-c2ccccc2)cc1`, the composite z-score is 0.0651 in test [1]; -0.161 in test [2]; 0.993 in test [3]; -1.19 in test [5]; -1.2 in test [6]; -1.46 in test [7]. Besides, the composite z-score in test [8] is -1.01; in test [9], -1.44; in [10] it was 0.936; in [11], -0.447; in [13] it was -1.99; in test [14] it was -0.297. For the same compound, the composite z-score in test [15] is 0.742; in test [16], -0.141; in test [17], 2.01; in [18], -0.744; in [19], -1.2; in test [20] it was -0.556. Besides, the z-score in test [4] is -4.22 (inactive); in [12] it was -1.95.
For the compound `COc1cc(CO)cc(I)c1O[C@H]1C=C(C(=O)NCCO)C[C@@H](N(Cc2ccc(F)cc2)C(=O)C2CCCO2)[C@@H]1O` (stereo not given in full), the composite z-score in test [1] is 0.0885; in test [2], -0.139; in test [3], -0.697; in test [5], 0.182; in test [6], 0.1; in test [7], 0.346. The composite z-score in test [8] was 0.203; in test [9] it was 0.208; in [10] it was 0.676; in test [11] it was -0.284; in test [13] it was 0.407; in test [14], -0.0131. Also, the composite z-score in test [15] was -0.402; in test [16], -0.124; in test [17] it was -0.338; in [18] it was -0.0312; in test [19], -0.0829; in [20] it was 0.988. Besides, the z-score in [4] is -0.0727 (inactive); in test [12], 0.561.
For the compound `COCCOC(=O)N1C(=O)[C@@]2(c3cc(C#CCNC(N)=O)ccc31)[C@H](C(=O)N1CCCCCCC1)[C@H]1C(=O)O[C@H](c3ccccc3)[C@H](c3ccccc3)N1[C@@H]2c1ccc(O)cc1`, the composite z-score in test [1] was 1.25; in test [2], -0.124; in test [3], 0.526; in test [5] it was 0.527; in [6], 1; in [7] it was 0.734. The composite z-score in test [8] was found to be 1.28; in [9], 0.751; in test [10], 1.27; in test [11] it was 0.964; in [13] it was 0.212; in test [14] it was 0.356. The composite z-score in test [15] is -0.947; in [16], -0.164; in [17], -0.214; in test [18], -0.456; in test [19], 0.546; in test [20] it was 0.863. Also, the z-score is 0.392 (inactive) in test [4] and -1.07 in [12].
For the compound `Cc1c(NC(=O)/C(C#N)=C/C=C/c2ccc(N(C)C)cc2)c(=O)n(-c2ccccc2)n1C`, the composite z-score in [1] turned out to be 0.917; in test [2], 0.735; in test [3] it was 0.294; in [5], 0.89; in test [6], 1.02; in test [7] it was 0.994. The composite z-score is 0.788 in [8]; 0.646 in test [9]; 1.08 in [10]; 0.55 in test [11]; 0.431 in test [13]; 0.824 in test [14]. For the same compound, the composite z-score is -0.224 in test [15]; 0.19 in test [16]; 0.173 in test [17]; 0.432 in [18]; 1.69 in [19]; 1.04 in test [20]. Also, the figures for the z-score in [4] and in [12] were -0.0455 (inactive) and -0.754, respectively.
In the case of `O=C1NCC(=O)N2[C@@H]1C[C@@H](C(=O)O)[C@H]2c1ccc(O)cc1`, the composite z-score in test [1] is 1.41; in [2], -0.0052; in test [3] it was 0.128; in test [5] it was 0.944; in test [6], 1.32; in test [7] it was -0.0519. The composite z-score in [8] was found to be 1.37; in test [9], 1.78; in [10] it was 0.571; in test [11], 1.4; in test [13], 0.834; in test [14], 0.458. The composite z-score in test [15] is -0.451; in [16], -0.0758; in test [17], 0.123; in [18] it was -0.36; in [19] it was -0.0956; in test [20], 0.707. For the same compound, the z-score in test [4] was -0.22 (inactive); in test [12] it was 2.63.
